Assay in all cases: DAPPL (digital affinity profiling via proximity ligation, sequencing); 10 mM Tris-HCl pH 7.5, 50 mM NaCl, 1 mM DTT, 4% glycerol, room temperature, 30 min; GST-TFs on glutathione beads, 16-mer random dsDNA library, 0.1% formaldehyde crosslink after washing; high values mean tight binding
One assay deals with T1, FEV (Homo sapiens, UniProt Q99581 1-238).
T1 sequence: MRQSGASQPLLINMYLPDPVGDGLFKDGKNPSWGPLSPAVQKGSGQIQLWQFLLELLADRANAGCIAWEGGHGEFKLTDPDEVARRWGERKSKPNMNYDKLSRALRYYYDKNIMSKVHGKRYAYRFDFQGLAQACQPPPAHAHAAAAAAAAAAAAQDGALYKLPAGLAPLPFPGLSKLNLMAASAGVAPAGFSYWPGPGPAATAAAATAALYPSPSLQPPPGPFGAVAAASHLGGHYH
To be noted: protein: recombinant; tags: N-terminal GST; dsDNA, one strand shown. The procedure, abridged: (§1)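 Human transcription factors were made in yeast as GST fusions, captured on glutathione beads and barcoded with DNA. With a tag-only sample included, the pool was incubated with 200 nmole of a random double-stranded 16-mer DNA library in Tris/NaCl/DTT/glycerol buffer at room temperature for 30 min, then crosslinked with 0.1% formaldehyde after washing, ligated by proximity, amplified and sequenced. For binding signal, each hexamer's read frequency for a factor is divided by its frequency for the tag-only sample.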

The target of another assay is ETV5 (Homo sapiens, UniProt P41161 1-510). To be noted: protein: recombinant; tags: N-terminal GST; dsDNA, one strand shown. The procedure, abridged: as §1
In another assay the target is HSF1 (Homo sapiens, UniProt Q00613 1-529). To be noted: protein: recombinant; tags: N-terminal GST; chain copies: 3; dsDNA, one strand shown. The procedure, abridged:
as §1

The next assay has as its target T2, SPIC (Homo sapiens, UniProt Q8N5J4 1-248).
T2 sequence: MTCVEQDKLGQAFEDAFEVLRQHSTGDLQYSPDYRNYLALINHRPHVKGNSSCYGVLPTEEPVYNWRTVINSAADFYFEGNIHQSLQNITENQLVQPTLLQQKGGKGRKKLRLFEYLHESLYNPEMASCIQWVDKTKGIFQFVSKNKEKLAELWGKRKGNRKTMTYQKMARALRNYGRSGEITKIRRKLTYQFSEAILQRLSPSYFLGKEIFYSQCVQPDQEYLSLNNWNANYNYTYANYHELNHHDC
To be noted: protein: recombinant; tags: N-terminal GST; dsDNA, one strand shown. The procedure, abridged:
as §1

The target of a further assay is ELF4 (Homo sapiens, UniProt Q99607 1-663). To be noted: protein: recombinant; tags: N-terminal GST; dsDNA, one strand shown. The procedure, abridged:
as §1

In the next assay the target is T3, ELK4 (Homo sapiens, UniProt P28324-2 1-405).
T3 sequence: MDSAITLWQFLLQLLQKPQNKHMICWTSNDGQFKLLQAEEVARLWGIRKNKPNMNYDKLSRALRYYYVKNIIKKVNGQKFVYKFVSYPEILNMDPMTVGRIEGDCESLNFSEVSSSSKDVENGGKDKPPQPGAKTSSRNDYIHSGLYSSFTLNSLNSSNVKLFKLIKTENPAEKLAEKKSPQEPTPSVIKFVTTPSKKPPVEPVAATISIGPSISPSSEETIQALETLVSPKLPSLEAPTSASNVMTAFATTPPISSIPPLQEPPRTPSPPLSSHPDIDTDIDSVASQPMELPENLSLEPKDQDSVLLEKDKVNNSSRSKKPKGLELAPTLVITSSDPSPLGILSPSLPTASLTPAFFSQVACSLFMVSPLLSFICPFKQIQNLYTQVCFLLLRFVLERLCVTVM
To be noted: protein: recombinant; tags: N-terminal GST; dsDNA, one strand shown. A digest of the protocol: as §1

A further assay addresses T4, ETV2 (Homo sapiens, UniProt O00321 1-342).
T4 sequence: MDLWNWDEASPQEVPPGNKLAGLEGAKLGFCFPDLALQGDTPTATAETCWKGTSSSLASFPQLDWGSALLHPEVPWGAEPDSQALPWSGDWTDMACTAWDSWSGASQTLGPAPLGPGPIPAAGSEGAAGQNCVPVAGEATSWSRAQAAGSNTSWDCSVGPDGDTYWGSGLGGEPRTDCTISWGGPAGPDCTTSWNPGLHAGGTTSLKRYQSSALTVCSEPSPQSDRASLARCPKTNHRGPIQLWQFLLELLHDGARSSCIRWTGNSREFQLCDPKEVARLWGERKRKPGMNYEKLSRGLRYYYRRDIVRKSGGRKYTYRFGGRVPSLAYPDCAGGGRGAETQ
To be noted: protein: recombinant; tags: N-terminal GST; dsDNA, one strand shown. A digest of the protocol:
as §1

Another assay deals with T5, ELF3 (Homo sapiens, UniProt P78545 1-371).
T5 sequence: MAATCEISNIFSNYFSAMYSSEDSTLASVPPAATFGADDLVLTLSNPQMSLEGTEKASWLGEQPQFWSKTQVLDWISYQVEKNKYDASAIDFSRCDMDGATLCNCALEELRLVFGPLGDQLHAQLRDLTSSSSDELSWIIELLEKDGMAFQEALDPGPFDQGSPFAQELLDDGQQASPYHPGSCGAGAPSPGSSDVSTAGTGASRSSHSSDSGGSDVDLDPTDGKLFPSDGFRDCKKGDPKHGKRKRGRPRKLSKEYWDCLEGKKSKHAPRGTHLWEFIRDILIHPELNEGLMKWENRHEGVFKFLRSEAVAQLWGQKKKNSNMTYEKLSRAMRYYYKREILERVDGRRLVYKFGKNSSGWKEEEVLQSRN
To be noted: protein: recombinant; tags: N-terminal GST; dsDNA, one strand shown. The procedure, abridged: as §1

For a further assay, the target named is CRX (Homo sapiens, UniProt O43186 1-299). To be noted: protein: recombinant; tags: N-terminal GST; dsDNA, one strand shown. A digest of the protocol:
as §1

For the next assay, the target named is ETV1 (Homo sapiens, UniProt P50549 1-477). To be noted: protein: recombinant; tags: N-terminal GST; dsDNA, one strand shown. A digest of the protocol:
as §1

The target in the next assay is T6, ERF (Homo sapiens, UniProt P50548 1-548).
T6 sequence: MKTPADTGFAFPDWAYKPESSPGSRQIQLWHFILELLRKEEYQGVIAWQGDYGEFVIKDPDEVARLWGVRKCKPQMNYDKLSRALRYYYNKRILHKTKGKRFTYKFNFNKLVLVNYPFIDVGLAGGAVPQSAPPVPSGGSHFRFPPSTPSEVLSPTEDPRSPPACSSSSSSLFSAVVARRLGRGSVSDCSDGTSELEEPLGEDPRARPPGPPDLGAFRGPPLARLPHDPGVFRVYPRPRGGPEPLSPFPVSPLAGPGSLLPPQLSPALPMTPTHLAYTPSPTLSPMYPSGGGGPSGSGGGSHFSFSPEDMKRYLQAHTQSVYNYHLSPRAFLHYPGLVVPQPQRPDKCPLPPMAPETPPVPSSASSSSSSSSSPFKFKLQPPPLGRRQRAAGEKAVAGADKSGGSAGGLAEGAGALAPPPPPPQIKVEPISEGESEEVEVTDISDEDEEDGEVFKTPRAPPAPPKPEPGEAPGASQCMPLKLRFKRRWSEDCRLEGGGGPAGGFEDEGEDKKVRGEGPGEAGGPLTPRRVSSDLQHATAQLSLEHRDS
To be noted: protein: recombinant; tags: N-terminal GST; dsDNA, one strand shown. A digest of the protocol: as §1

The next assay deals with T7, ETV3L (Homo sapiens, UniProt Q6ZN32 1-361).
T7 sequence: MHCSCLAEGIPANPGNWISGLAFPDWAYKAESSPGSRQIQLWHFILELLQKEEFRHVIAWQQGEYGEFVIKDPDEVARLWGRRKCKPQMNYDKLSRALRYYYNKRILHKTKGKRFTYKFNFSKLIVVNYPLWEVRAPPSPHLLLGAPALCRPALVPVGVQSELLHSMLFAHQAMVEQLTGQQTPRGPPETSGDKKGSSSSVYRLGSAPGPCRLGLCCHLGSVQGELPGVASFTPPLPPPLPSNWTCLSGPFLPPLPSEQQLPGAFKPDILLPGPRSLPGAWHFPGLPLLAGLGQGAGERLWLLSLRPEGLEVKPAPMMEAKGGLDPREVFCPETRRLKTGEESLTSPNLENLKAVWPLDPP
To be noted: protein: recombinant; tags: N-terminal GST; dsDNA, one strand shown. A digest of the protocol: as §1

The target in the next assay is T8, ETS2 (Homo sapiens, UniProt P15036 1-469).
T8 sequence: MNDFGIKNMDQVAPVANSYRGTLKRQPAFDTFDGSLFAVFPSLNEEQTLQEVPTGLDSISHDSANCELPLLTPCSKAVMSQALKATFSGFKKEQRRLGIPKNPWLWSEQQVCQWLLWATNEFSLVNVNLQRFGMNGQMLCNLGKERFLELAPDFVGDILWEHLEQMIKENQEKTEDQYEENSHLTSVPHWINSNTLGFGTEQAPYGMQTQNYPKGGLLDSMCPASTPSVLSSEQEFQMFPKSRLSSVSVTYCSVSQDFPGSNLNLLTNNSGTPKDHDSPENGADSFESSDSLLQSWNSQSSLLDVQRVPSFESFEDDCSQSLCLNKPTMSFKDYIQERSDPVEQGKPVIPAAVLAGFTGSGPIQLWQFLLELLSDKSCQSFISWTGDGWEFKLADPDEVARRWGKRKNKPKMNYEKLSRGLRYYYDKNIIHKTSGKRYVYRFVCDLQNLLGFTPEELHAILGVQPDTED
To be noted: protein: recombinant; tags: N-terminal GST; dsDNA, one strand shown. The procedure, abridged:
as §1

For the next assay, the target named is T9, SPDEF (Homo sapiens, UniProt O95238 1-335).
T9 sequence: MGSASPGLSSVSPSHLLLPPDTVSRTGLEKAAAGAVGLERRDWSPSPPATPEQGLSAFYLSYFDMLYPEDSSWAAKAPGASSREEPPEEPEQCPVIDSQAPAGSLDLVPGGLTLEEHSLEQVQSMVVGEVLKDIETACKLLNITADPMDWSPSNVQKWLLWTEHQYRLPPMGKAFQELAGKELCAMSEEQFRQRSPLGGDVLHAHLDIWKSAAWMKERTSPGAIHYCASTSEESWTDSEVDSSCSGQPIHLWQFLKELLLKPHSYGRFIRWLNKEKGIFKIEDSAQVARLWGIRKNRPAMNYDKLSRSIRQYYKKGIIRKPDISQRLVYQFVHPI
To be noted: protein: recombinant; tags: N-terminal GST; dsDNA, one strand shown. A digest of the protocol: as §1

In another assay the target is T10, ETV7 (Homo sapiens, UniProt Q9Y603 1-341).
T10 sequence: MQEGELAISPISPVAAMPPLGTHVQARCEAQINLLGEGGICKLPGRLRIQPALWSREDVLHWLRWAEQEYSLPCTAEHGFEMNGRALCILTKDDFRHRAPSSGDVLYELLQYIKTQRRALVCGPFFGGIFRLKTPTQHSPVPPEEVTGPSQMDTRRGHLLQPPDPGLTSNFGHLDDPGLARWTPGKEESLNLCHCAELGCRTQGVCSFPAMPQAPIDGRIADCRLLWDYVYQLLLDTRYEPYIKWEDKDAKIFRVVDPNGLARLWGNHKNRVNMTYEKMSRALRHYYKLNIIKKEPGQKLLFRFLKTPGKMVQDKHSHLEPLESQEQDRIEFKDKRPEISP
To be noted: protein: recombinant; tags: N-terminal GST; dsDNA, one strand shown. The procedure, abridged:
as §1

Another assay addresses T11, ELF5 (Homo sapiens, UniProt Q9UKW6-2 1-255).
T11 sequence: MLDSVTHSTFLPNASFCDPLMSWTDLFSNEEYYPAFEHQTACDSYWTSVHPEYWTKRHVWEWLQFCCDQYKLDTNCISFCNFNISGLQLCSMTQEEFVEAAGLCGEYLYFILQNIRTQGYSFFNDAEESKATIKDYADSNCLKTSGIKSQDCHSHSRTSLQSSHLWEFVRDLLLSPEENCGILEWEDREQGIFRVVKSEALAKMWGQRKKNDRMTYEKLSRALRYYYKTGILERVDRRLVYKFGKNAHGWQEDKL
To be noted: protein: recombinant; tags: N-terminal GST; dsDNA, one strand shown. A digest of the protocol: as §1

For another assay, the target named is T12, ETV3 (Homo sapiens, UniProt P41162-2 1-143).
T12 sequence: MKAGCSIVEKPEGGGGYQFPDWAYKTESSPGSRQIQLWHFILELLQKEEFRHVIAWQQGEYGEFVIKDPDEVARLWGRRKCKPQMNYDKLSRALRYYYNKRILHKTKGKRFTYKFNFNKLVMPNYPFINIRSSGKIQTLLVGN
To be noted: protein: recombinant; tags: N-terminal GST; dsDNA, one strand shown. A digest of the protocol: as §1

A further assay addresses ETV6 (Homo sapiens, UniProt P41212 1-452). To be noted: protein: recombinant; tags: N-terminal GST; dsDNA, one strand shown. A digest of the protocol: as §1

ETV5, sequence (P41161 whole entry): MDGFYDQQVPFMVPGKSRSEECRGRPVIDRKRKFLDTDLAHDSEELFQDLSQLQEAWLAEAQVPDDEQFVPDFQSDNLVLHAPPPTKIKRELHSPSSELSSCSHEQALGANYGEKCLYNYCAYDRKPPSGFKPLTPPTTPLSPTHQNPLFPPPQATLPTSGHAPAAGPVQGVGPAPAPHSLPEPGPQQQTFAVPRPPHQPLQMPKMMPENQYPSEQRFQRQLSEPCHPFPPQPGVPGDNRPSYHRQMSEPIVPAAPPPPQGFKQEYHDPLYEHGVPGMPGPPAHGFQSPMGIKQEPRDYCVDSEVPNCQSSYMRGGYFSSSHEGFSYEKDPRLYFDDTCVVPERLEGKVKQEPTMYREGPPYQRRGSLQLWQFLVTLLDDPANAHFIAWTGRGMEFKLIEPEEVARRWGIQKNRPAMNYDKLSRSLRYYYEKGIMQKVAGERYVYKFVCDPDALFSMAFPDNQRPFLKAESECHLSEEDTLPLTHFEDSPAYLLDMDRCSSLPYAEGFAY
CRX, sequence (O43186 whole entry): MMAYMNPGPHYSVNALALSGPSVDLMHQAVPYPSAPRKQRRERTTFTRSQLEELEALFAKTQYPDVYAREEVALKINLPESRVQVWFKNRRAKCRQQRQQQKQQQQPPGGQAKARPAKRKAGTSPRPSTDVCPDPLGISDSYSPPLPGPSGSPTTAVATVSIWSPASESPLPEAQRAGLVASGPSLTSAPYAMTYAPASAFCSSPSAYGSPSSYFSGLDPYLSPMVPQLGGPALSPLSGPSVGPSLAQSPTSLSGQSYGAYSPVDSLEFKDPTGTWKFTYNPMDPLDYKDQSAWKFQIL
ETV6, sequence (P41212 whole entry): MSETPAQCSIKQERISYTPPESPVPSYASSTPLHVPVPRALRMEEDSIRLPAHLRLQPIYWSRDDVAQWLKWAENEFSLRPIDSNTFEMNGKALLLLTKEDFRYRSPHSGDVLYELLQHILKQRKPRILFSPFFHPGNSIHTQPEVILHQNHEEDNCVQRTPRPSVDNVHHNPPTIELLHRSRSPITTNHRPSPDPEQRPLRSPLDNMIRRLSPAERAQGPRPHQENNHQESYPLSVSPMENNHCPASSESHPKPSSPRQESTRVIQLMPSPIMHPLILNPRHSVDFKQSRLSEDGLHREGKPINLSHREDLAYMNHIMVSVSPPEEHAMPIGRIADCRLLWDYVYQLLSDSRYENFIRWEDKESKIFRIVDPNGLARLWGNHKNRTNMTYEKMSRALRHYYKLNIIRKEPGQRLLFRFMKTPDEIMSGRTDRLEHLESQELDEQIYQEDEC
HSF1, sequence (Q00613 whole entry): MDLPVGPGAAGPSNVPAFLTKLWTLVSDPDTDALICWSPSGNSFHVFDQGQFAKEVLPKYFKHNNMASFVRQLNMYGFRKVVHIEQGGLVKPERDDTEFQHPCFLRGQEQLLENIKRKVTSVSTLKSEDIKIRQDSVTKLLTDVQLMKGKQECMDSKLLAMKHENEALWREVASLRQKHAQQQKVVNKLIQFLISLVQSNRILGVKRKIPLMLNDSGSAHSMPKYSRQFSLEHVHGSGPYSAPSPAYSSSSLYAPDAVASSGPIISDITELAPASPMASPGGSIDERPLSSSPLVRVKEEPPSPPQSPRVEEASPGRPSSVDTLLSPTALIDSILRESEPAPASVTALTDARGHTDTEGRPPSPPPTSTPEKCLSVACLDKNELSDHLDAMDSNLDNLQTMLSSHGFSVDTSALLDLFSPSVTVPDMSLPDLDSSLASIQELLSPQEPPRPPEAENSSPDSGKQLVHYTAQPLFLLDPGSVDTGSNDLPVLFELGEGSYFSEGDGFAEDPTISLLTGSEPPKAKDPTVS
ETV1, sequence (P50549 whole entry): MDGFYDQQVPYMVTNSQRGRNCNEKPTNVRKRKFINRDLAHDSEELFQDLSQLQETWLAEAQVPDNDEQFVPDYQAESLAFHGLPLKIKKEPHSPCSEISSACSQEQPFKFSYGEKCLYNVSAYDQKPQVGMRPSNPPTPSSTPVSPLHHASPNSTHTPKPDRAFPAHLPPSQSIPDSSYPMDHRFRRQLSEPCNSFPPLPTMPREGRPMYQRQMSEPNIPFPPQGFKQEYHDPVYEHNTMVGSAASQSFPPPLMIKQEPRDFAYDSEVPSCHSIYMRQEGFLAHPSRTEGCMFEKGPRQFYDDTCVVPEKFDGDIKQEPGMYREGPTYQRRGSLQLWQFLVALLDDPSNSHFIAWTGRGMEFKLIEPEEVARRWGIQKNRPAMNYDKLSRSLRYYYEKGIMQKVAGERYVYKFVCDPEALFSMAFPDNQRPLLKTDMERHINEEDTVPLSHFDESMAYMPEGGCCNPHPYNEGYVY
ELF4, sequence (Q99607 whole entry): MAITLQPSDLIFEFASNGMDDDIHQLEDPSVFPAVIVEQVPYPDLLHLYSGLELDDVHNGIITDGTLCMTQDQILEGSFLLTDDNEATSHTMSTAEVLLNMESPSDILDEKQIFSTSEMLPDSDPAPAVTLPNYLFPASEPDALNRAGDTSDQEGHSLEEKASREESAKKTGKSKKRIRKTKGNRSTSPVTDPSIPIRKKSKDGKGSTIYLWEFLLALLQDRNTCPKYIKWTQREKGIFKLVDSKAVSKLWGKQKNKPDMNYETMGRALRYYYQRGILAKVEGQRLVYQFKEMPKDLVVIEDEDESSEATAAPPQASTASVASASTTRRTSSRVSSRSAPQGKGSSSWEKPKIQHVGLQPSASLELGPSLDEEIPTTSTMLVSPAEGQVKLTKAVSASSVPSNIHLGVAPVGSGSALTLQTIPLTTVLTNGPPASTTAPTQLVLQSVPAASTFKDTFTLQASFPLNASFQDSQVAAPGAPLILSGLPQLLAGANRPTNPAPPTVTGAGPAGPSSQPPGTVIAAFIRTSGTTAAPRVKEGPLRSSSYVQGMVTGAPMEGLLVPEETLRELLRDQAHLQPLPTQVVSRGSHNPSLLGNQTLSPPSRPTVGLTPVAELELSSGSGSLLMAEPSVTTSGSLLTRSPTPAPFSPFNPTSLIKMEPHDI

On to CTGCAA, for which the binding signal in the assay with FEV is 1.29 fold enrichment (6-mer frequency, TF over GST control); with ETV5, 1.3 fold enrichment (6-mer frequency, TF over GST control); with HSF1, 1.14 fold enrichment (6-mer frequency, TF over GST control); in the assay with SPIC it was 1.2 fold enrichment (6-mer frequency, TF over GST control); with ELF4, 1.23 fold enrichment (6-mer frequency, TF over GST control); with ELK4 it was 1.32 fold enrichment (6-mer frequency, TF over GST control). The binding signal with ETV2 is 1.07 fold enrichment (6-mer frequency, TF over GST control); with ELF3 it was 1.4 fold enrichment (6-mer frequency, TF over GST control); with CRX, 1.05 fold enrichment (6-mer frequency, TF over GST control); in the assay with ETV1 it was 1.24 fold enrichment (6-mer frequency, TF over GST control); in the assay with ERF, 1.28 fold enrichment (6-mer frequency, TF over GST control); in the assay with ETV3L it was 1.35 fold enrichment (6-mer frequency, TF over GST control). Besides, the binding signal with ETS2 was 1.31 fold enrichment (6-mer frequency, TF over GST control); with SPDEF, 1.11 fold enrichment (6-mer frequency, TF over GST control); with ETV7, 1.16 fold enrichment (6-mer frequency, TF over GST control); with ELF5 it was 1.17 fold enrichment (6-mer frequency, TF over GST control); with ETV3, 1.26 fold enrichment (6-mer frequency, TF over GST control); with ETV6, 1.33 fold enrichment (6-mer frequency, TF over GST control).

The values above are taken from publication PMC7862700, “An all-to-all approach to the identification of sequence-specific readers for epigenetic DNA modifications on cytosine”.
